Consider 10 compounds from PubChem BioAssay (NCATS).

Results filed as inconclusive are left out. Activity calls are given as the source filed them. Unless noted, the call rests on the fitted dose curve.

The nature of assay [1]: qHTS assay for small molecule antagonists of peroxisome proliferator-activated receptor delta signaling (AID 588535; active means well fitted inhibition curve with a large enough effect in the signal ratio, with a control signal flat, not every such curve was filed as active; the % refers to the signal ratio;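 on max response: cells co-treated with a PPAR-delta agonist as stimulator during compound exposure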). Particulars: HEK293T PPARd-UAS-bla, beta-lactamase FRET ratio, 18 h; 460 nm channel. An outline of the steps: (§1)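 Cell-based beta-lactamase assay in antagonist mode: 4000 HEK293T PPAR-delta-UAS-bla cells per well, 5 hr preincubation then 18 hr compound incubation at 37 C. IC50 obtained by Hill equation fitting.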
In general terms: qHTS replaces the single test concentration by a dilution series.

Assay [2] concerns the target Peroxisome proliferator-activated receptor delta (Homo sapiens) (UniProt Q03181). Described as above. Particulars: HEK293T PPARd-UAS-bla, beta-lactamase FRET ratio, 18 h; series mostly up to 76.7 µM. An outline of the steps:
as §1

For assay [3], the target named is Peroxisome proliferator-activated receptor gamma (Homo sapiens) (UniProt P37231). Description: qHTS assay for small molecule agonists of peroxisome proliferator-activated receptor gamma signaling (AID 588536; active means well fitted curve in the direction sought with a large enough effect in the signal ratio, with a control signal flat, not every such curve was filed as active; the % refers to the signal ratio;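 further: 0% = DMSO basal wells and 100% = rosiglitazone at 2 µM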). Particulars: HEK293 PPARg-UAS-bla, beta-lactamase ratio, 16 h, percent of rosiglitazone response, DMSO as zero; series mostly up to 76.7 µM. An outline of the steps: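 GeneBLAzer PPAR-gamma-UAS-bla HEK293 cells in 1% charcoal/dextran-treated FBS medium were treated 16 h at 37 C with compounds. Beta-lactamase activity was read by CCF4 ratio (460/530 nm). Response was normalized to 2 uM rosiglitazone (100%) and DMSO, then Hill-fitted for EC50 and efficacy.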
Peroxisome proliferator-activated receptor gamma (Homo sapiens), sequence (P37231 whole entry, looked up): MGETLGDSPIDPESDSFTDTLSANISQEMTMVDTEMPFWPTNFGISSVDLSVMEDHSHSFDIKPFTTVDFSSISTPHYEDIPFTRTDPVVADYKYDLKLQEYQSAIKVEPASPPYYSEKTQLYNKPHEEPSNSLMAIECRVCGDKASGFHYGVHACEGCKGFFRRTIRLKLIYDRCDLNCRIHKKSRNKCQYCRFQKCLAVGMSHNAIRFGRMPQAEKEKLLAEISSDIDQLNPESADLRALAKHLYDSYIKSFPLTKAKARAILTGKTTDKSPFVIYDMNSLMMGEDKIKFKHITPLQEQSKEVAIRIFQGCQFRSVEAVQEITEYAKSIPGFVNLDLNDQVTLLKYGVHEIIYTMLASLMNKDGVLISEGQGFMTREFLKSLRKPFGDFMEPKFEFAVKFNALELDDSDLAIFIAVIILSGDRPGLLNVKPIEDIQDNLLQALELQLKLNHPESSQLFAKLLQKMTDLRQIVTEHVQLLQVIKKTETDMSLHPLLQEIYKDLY

The target in assay [4] is Vitamin D3 receptor (Homo sapiens) (UniProt P11473). Description: qHTS assay for small molecule antagonists of vitamin D receptor signaling (AID 588541).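 Further: receptor activated by calcitriol during compound treatment; on the % scale 0 is the no-effect control and ±100 the full control effect.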 Particulars: HEK293T VDR-UAS-bla, beta-lactamase ratio, antagonist mode; series mostly up to 76.7 µM. The gist of the method:
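Antagonist-mode beta-lactamase reporter assay: HEK293T VDR-UAS-bla cells were exposed to titrated compound alongside 1-alpha,25-dihydroxyvitamin D3 at 3 nM final for 16 h. Values were normalized to the 50 nM agonist control and DMSO basal, with IC50 and efficacy from Hill equation fits.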

The target is the same in assay [5]. Put plainly: qHTS assay for small molecule agonists of vitamin D receptor signaling (AID 588543).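 Further: 0% = DMSO basal and 100% = reference agonist control.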 Particulars: HEK293T VDR-UAS-bla, beta-lactamase ratio, 16 h; series mostly up to 76.8 µM. The gist of the method: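 β-lactamase reporter, VDR-UAS-bla HEK293T, agonist mode. Cells plated 5 h at 37 °C, compound titration 16 h at 37 °C, CCF4 dye 2 h RT, ratio 460/530 nm. Hill fit → EC50, efficacy vs 50 nM 1α,25-(OH)2D3.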

The nature of assay [6]: qHTS assay for small molecule antagonists of retinoid X receptor alpha signaling (AID 588546; active means well fitted inhibition curve with a large enough effect in the signal ratio, with a control signal flat, not every such curve was filed as active; the % refers to the signal ratio;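 further: cells stimulated with 9-cis-retinoic acid as agonist; on the % scale 0 is the no-effect control and ±100 the full control effect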). Particulars: HEK293T RXRa-UAS-bla, beta-lactamase ratio, antagonist mode; measured here: W530 green channel, cytotoxicity proxy. The gist of the method:
(§2)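 Beta-lactamase reporter inhibition, read as CCF4 fluorescence ratio (ex 405, em 460/530 nm) after 2 h at RT. HEK293T UAS-bla cells, 2500/well, were stimulated with 9-cis-RA at 500 or 100 nM final alongside test compound for 18 h at 37 C.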

The target in assay [7] is Retinoic acid receptor RXR-alpha (Homo sapiens) (UniProt P19793). The assay is described as above. Particulars: HEK293T RXRa-UAS-bla, beta-lactamase ratio, antagonist mode. The gist of the method: as §2
Retinoic acid receptor RXR-alpha (Homo sapiens), sequence (P19793 whole entry, looked up): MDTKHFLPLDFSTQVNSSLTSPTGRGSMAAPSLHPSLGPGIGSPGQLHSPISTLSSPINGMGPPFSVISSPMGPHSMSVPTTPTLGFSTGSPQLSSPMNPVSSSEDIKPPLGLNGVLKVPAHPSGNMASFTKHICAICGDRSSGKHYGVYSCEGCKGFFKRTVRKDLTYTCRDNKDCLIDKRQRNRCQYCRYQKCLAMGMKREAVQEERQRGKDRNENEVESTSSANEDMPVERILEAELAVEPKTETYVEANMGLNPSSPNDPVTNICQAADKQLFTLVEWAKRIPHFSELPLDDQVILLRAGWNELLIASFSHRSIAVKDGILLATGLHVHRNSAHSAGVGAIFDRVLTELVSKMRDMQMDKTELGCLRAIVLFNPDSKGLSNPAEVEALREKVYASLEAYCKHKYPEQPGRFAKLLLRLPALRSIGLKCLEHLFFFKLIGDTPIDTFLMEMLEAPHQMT
In assay [8] the target is Thyroid hormone receptor beta (Homo sapiens) (UniProt P10828). Put plainly: qHTS assay for small molecule antagonists of thyroid hormone receptor beta signaling (AID 588547; active means well fitted inhibition curve with a large enough effect in the signal ratio, with a control signal flat, not every such curve was filed as active; the % refers to the signal ratio;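 further: cells stimulated with 0.4 nM T3 agonist during compound exposure; on the % scale 0 is the no-effect control and ±100 the full control effect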). Particulars: TR-UAS-bla HEK293, beta-lactamase ratio, antagonist mode, 18 h. The gist of the method: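 Inhibition of T3-driven (0.4nM final) beta-lactamase reporter activity was measured over 0.59 nM to 92 uM compound after 18 h at 37 C. The cells were GripTite HEK293 TR-UAS-bla in charcoal/dextran-stripped serum, with CCF4 ratio read-out and IC50 from Hill fits.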
Thyroid hormone receptor beta (Homo sapiens), sequence (P10828 whole entry, looked up): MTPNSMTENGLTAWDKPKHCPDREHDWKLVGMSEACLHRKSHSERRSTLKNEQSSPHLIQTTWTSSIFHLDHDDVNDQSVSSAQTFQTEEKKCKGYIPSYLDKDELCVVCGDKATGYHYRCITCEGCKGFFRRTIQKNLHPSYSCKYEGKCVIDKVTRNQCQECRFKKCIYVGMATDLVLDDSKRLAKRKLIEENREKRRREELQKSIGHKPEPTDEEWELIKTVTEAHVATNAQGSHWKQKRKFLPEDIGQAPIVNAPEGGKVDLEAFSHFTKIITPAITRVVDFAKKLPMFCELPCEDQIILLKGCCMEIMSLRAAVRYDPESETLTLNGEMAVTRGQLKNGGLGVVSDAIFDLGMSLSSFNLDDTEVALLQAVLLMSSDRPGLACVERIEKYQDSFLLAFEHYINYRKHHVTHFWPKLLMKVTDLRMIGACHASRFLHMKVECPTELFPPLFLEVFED

Assay [9] deals with Voltage-gated inwardly rectifying potassium channel KCNH2 (Homo sapiens) (UniProt Q12809). Description: qHTS Assay for Small Molecule Inhibitors of the Human hERG Channel Activity (AID 588834; active means well fitted inhibition curve with a large enough effect;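 further: top concentration of the series differs between compounds; on the % scale 0 is the no-effect control and ±100 the full control effect; lower thallium flux fluorescence means stronger hERG block; nearly all actives have a fitted effect of over 50% in size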). Particulars: U2OS BacMam hERG, FluxOR thallium flux fluorescence; series mostly up to 92.2 µM. An outline of the steps:
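Concentration-response qHTS measuring drop in thallium-sensitive dye signal. U2OS cells carrying BacMam hERG; compound exposure ~10 min, then stimulation buffer and 2 min read at 1 sec intervals.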

Assay [10] can be described thus: qHTS assay for small molecule agonists of the antioxidant response element (ARE) signaling pathway (AID 651741; active means well fitted activation curve with a large enough effect in the signal ratio; the % refers to the signal ratio; further: % of control where 0% means no effect). Particulars: HepG2 ARE-bla reporter, beta-lactamase FRET ratio, 16 h; series mostly up to 96 µM. The gist of the method: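 Seeding 2,000 ARE-bla HepG2 cells per well preceded a 5 h incubation at 37 C/5% CO2 and a 16 h compound exposure at 37 C. Beta-lactamase reporter activity was then quantified by fluorescence after 2 h with LiveBLAzer B/G FRET substrate.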

The nature of assay [11]: qHTS assay for small molecule activators of the p53 signaling pathway (AID 651743; active means well fitted activation curve with a large enough effect in the signal ratio, not every such curve was filed as active; the % refers to the signal ratio; further: % of control where 0% means no effect). Particulars: HCT-116 p53RE-bla, beta-lactamase FRET ratio, 16 h; stronger effect = higher value. The gist of the method: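 Screen for p53 pathway agonists uses stably transfected p53RE-bla HCT-116 cells, 4,000 per well, treated 16 h at 37 C with compounds in DMSO.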
Assay [12] in a line: qHTS assay for small molecule agonists of retinoid X receptor alpha signaling (AID 588544).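 On activation: 0% = DMSO basal wells and 100% = reference agonist.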 Particulars: HEK293T RXRa-UAS-bla, beta-lactamase reporter, 18 h; 530 nm emission.
The target in assay [13] is Retinoic acid receptor RXR-alpha (Homo sapiens) (UniProt P19793). Described as above. Particulars: HEK293T RXRa-UAS-bla, beta-lactamase reporter, 18 h; series mostly up to 76.7 µM.
Assay [14] deals with Thyroid hormone receptor beta (Homo sapiens) (UniProt P10828). Description: qHTS assay for small molecule agonists of thyroid hormone receptor beta signaling (AID 588545).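 Further: 0% = DMSO only and 100% = 10 nM T3.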 Particulars: TR-UAS-bla GripTite HEK 293, beta-lactamase ratio, agonist mode, 18 h, percent of T3 response, DMSO as zero; series mostly up to 76.7 µM. An outline of the steps:
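TR-UAS-bla GripTite HEK 293 cells (2500/well, medium with 2% charcoal/dextran FBS) were treated in agonist mode for 18 h at 37 C, titrated. Beta-lactamase was read by CCF4 ratio after 2 h; normalized to 10 nM T3 (100%) and DMSO, Hill-fitted for EC50 and efficacy.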

The nature of assay [15]: qHTS assay for small molecule activators of the nuclear factor-kappa B (NF-kB) signaling pathway (AID 651749; active means well fitted activation curve with a large enough effect in the signal ratio; the % refers to the signal ratio; further: % of control where 0% means no effect). Particulars: NF-kB-bla ME-180 cells, beta-lactamase FRET ratio, 16 h; stronger effect = higher value. The gist of the method: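 Stably transfected ME-180 line; NF-kB response element upstream of beta-lactamase. Treatment: compound or DMSO, 16 hr. Detection: fluorescent FRET substrate.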

Voltage-gated inwardly rectifying potassium channel KCNH2 (Homo sapiens), sequence (Q12809 whole entry, looked up): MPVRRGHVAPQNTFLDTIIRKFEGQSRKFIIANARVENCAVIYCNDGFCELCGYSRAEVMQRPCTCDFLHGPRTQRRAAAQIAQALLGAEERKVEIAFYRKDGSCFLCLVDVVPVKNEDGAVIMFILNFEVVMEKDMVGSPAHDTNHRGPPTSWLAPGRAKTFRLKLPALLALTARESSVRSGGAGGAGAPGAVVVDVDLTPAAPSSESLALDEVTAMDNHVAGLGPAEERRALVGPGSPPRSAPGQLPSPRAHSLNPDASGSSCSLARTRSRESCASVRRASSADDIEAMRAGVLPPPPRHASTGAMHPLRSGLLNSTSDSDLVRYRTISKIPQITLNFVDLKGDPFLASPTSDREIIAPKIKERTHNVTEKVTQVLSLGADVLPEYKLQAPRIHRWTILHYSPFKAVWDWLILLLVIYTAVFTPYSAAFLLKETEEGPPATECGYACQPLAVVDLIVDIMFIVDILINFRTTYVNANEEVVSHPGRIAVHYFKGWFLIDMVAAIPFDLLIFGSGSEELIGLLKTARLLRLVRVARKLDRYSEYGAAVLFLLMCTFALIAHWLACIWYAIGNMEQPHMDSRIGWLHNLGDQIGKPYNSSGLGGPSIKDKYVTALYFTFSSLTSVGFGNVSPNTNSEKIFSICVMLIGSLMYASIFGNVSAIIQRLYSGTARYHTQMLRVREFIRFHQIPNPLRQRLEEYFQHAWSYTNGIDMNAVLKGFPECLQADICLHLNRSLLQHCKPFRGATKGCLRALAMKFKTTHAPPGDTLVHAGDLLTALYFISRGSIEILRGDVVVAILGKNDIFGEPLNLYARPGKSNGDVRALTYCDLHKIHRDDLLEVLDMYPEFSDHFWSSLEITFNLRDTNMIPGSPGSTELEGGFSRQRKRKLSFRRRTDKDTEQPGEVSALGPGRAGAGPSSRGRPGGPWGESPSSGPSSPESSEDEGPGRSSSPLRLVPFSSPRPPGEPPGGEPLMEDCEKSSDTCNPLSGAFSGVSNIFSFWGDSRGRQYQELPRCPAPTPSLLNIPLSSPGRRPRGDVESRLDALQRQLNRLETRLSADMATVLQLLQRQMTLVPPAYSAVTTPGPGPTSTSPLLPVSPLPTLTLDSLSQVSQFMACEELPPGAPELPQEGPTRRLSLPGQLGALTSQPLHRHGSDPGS
Vitamin D3 receptor (Homo sapiens), sequence (P11473 whole entry, looked up): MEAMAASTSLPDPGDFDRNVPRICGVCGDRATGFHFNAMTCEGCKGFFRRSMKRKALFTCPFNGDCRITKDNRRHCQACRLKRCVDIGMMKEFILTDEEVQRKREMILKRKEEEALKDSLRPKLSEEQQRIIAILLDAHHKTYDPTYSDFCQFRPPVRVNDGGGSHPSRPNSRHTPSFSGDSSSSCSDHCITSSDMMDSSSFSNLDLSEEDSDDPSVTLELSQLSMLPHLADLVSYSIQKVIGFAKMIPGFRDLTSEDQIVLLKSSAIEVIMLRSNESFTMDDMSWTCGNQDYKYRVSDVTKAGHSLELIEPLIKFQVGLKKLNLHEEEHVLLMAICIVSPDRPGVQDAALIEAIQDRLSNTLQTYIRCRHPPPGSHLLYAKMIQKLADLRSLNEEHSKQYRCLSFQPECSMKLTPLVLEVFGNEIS
Peroxisome proliferator-activated receptor delta (Homo sapiens), sequence (Q03181 whole entry, looked up): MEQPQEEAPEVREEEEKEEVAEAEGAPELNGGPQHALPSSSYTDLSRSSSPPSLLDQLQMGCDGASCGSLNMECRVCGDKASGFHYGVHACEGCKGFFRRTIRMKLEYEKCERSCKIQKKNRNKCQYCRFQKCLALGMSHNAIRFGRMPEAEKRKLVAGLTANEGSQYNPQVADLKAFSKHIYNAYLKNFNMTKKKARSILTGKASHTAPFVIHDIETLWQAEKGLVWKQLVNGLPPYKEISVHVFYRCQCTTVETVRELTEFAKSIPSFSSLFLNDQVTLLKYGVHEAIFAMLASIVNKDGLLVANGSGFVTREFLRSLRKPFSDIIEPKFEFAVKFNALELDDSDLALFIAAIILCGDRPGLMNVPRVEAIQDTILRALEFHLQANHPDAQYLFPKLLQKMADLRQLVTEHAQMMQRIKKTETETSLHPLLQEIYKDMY

`CC(C)(c1cc(Br)c(OCC(Br)CBr)c(Br)c1)c1cc(Br)c(OCC(Br)CBr)c(Br)c1` (stereo unspecified): the values for the max response in assay [1], in [6] and in [7] were -13.7%, -15.9% and 2.49% (inactive), respectively. The Potency result in [2], in [9] and in [10] was “inactive” each time. The outcome in assay [3], in assay [4] and in assay [5] was inactive. The activity change % (negative = inhibition) in assay [8] was -9.17% (inactive). For the same compound, the activation in [11] is 2.84% (inactive).
With `Cc1ccc2ncccc2c1`, the max response in assay [1] is 20.6%; in assay [12], -4.8%; in [6], -2.62%; in [7], 2.87% (inactive). The outcome in assay [3], in assay [13] and in assay [14] was inactive. Besides, the activity change % (negative = inhibition) in assay [8] is 1.73% (inactive). The Potency entry in [9] and in assay [10] was “inactive” each time. The figures for the activation in assay [11] and in assay [15] were -3.29% (inactive) and -1.62% (inactive), respectively.
Take `Oc1c(Cl)ccc(Cl)c1Cl`: the result in assay [4], in [5], in assay [13] and in assay [14] was inactive. Also, the max response was found to be 2.14% in [12] and 1.62% in assay [6]. Besides, the activity change % (negative = inhibition) in [8] was 13.7% (inactive). The Potency result in assay [9] was “inactive”. In addition, in [11], the activation was 1.05% (inactive).
Turning to `C/C=C(/C)C#N`, the max response in assay [1] is 26.2%; in [12], -23.6%; in assay [6] it was 0.293%. Also, the Potency entry in assay [2], in assay [9] and in [10] was “inactive” each time. For the same compound, the result in [3], in assay [4] and in assay [14] was inactive. Further, in assay [8], the activity change % (negative = inhibition) is 15% (inactive). The activation in assay [11] is -0.853% (inactive); in [15], -0.053% (inactive).
With `O=Cc1ccc(CO)o1`, the outcome in [3], in assay [4], in [5], in assay [13] and in assay [14] was inactive. Also, the figures for the max response in assay [12], in assay [6] and in assay [7] were -13.3%, 0.176% and 8.3% (inactive), respectively. Moreover, the activity change % (negative = inhibition) in assay [8] is 7.62% (inactive). In addition, in assay [9], the Potency result is “inactive”. For the same compound, the activation in assay [11] was -2.06% (inactive).
Regarding `c1ccc2c(c1)Oc1ccccc1S2`, the max response in assay [1] was 19.7%; in [12] it was -9.36%; in assay [6] it was -7.12%; in [7], 5.17% (inactive). Further, the Potency entry in [2] and in [10] was “inactive” throughout. The result in assay [4], in [5], in assay [13] and in assay [14] was inactive. For the same compound, the activity change % (negative = inhibition) in [8] was -3.93% (inactive). The activation in assay [11] is 0.189% (inactive); in assay [15] it was -0.203% (inactive).
For the compound `CC1CCCO1` (stereo unspecified), the max response in assay [1] is 6.05%; in assay [12], 11.5%. Moreover, the Potency result in [2], in [9] and in assay [10] was “inactive” throughout. For the same compound, the result in assay [3], in [4], in assay [5] and in assay [13] was inactive. Also, in [8], the activity change % (negative = inhibition) was 1.5% (inactive). Further, the activation in assay [11] is -2.21% (inactive); in assay [15], -0.396% (inactive).
Consider `CC(=O)CCc1ccccc1`, for which the result in [3], in [4], in [5], in [13] and in [14] was inactive. For the same compound, the figures for the max response in assay [12], in [6] and in assay [7] were -7.54%, -0.836% and 0.594% (inactive), respectively. In addition, the activity change % (negative = inhibition) in assay [8] is 12% (inactive). Moreover, the Potency result in assay [10] was “inactive”. The activation in [11] was -1.61% (inactive); in assay [15] it was 0.0566% (inactive).
For `C=C(C)C(N)=O`, the outcome in assay [3], in assay [4], in assay [5], in [13] and in assay [14] was inactive. The max response is -0.693% in [12], -10.5% in assay [6] and 23.8% (inactive) in assay [7]. Also, in assay [8], the activity change % (negative = inhibition) was -24.4% (inactive). Besides, the Potency entry in assay [9] and in assay [10] was “inactive” throughout. For the same compound, the activation in assay [11] is -2.66% (inactive); in assay [15] it was -0.276% (inactive).
Regarding `[O-]/[N+](=N\O)c1ccccc1`, the result in assay [3], in [4], in assay [5] and in [14] was inactive. Moreover, the Potency result in [9] was “inactive”. Also, in assay [11], the activation was -2.28% (inactive).
